Results reported in PubChem BioAssay (Tox21).
Results filed as inconclusive are left out. Calls of active or inactive are those of the source. Unless noted, calls come from the whole dose curve; as a rule, active = well fitted curve in the direction sought with a large enough effect in the repeat runs; inconclusive = weak or mixed curves; inactive = no such curve, though single readings can be large; an effect the other way counts as inactive or inconclusive.

Legend:
[1] = biological target: Estrogen receptor beta (Homo sapiens) (UniProt Q92731); experiment: qHTS assay to identify small molecule agonists of the estrogen receptor beta (ER-beta) signaling pathway (AID 1259377; active = well fitted activation curve with a large enough effect in the signal ratio in the repeat runs, not every such curve was filed as active; the % refers to the signal ratio)
Summary of the method: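 Screening used GripTite ER-beta-UAS-bla cells held in 2% charcoal-stripped FBS medium. After overnight (16 hr) compound incubation at 37C, beta-lactamase activity was detected with a FRET substrate by fluorescence.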

[2] = qHTS assay to identify small molecule agonists of the androgen receptor (AR) signaling pathway in the presence of an antagonist - cell viability counter screen (AID 1259379);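 note: MDA-kb2 human breast cancer cells carrying an MMTV luciferase reporter; series mostly up to about 92 µM; nearly all actives have a fitted effect of over 25% in size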
Summary of the method: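 Cytotoxicity counter-screen run in the same wells as the nilutamide-challenged (3.0 µM final) AR agonist assay in MDA-kb2 cells. Compounds tested at 15 concentrations for 16 h, 37 °C without CO2; CellTiter-Fluor fluorescence read.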

[3] = qHTS assay to identify small molecule agonists of the estrogen receptor beta (ER-beta) signaling pathway - cell viability counter screen (AID 1259380); note: nearly all actives have a fitted effect of over 30% in size; note: potency is the fitted concentration of half-maximal effect
Summary of the method: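 Cell viability counter screen: CellTiter-Glo luminescence (30 min, room temperature) measured in the same wells as the beta-lactamase readout, after 16 hr compound exposure at 37C of ER-beta-bla HEK293T cells in 2% charcoal-stripped FBS medium.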

[4] = qHTS assay to identify small molecule antagonists of the estrogen receptor beta (ER-beta) signaling pathway - cell viability counter screen (AID 1259382); note: nearly all actives have a fitted effect of over 55% in size; note: potency is the fitted concentration of half-maximal effect
Summary of the method: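 Cytotoxicity was measured in the same wells by CellTiter-Glo luminescence after 30 min at room temperature. Cells were ER-beta-bla HEK293T in charcoal-stripped serum, given compound together with 1 nM E2 and incubated 16 h at 37C.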

[5] = qHTS assay to identify small molecule agonists or antagonists of the thyroid stimulating hormone receptor (TSHR) signaling pathway - wild type cell line counter screen (AID 1259384; calls by dose curve)
Summary of the method: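 Wild-type Hek293 cells, 800/well, 18 h at 37C, then compound with Ro20-1724 for 30 min RT. cAMP by HTRF (cAMP-d2/anti-cAMP cryptate), 1 h RT, fluorescence read. 15 concentrations, triplicates.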

[6] = qHTS assay to identify small molecule agonists of the estrogen receptor alpha (ER-alpha) signaling pathway in the presence of an antagonist - cell viability counter screen (AID 1259386); note: series mostly up to about 92 µM; nearly all actives have a fitted effect of over 30% in size
Summary of the method: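 Compounds tested at 15 concentrations for 22 h at 37C alongside 10.0nM (final) ICI-182,780 antagonist, in VM7Luc4E2 cells grown in phenol red-free, charcoal-stripped medium. Viability read by CellTiter-Fluor fluorescence after 1 h reagent incubation.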

[7] = qHTS assay to identify small molecule antagonists of the progesterone receptor (PR) signaling pathway - cell viability counter screen (AID 1346798); note: nearly all actives have a fitted effect of over 50% in size; note: potency is the fitted concentration of half-maximal effect
Summary of the method: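 Measures cytotoxicity in parallel with the PR antagonist reporter read: HEK293T PR-UAS-bla cells get compound and R5020 for 16 hr, and remaining viable cells are quantified by CellTiter-Glo luminescence.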

[8] = qHTS assay to identify small molecule antagonists of the TGF-beta/Smad signaling pathway - cell viability counter screen (AID 1346824); note: nearly all actives have a fitted effect of over 50% in size
Summary of the method: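 SBE-bla HEK 293T cells, incubated overnight, then compound plus 0.25 ng/mL TGF-beta1 (stock added) for 5 hr at 37 C. Viability was read in the same wells by CellTiter-Glo luminescence after 30 min at room temperature.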

[9] = qHTS assay to identify small molecule agonists of the TGF-beta/Smad signaling pathway (AID 1346859; active = well fitted activation curve with a large enough effect in the signal ratio in the repeat runs, not every such curve was filed as active; the % refers to the signal ratio; note: series mostly up to about 77 µM)
Summary of the method: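 Beta-lactamase reporter activity downstream of Smad binding elements was measured in stably transfected HEK 293T cells; compounds were incubated for 5 hr, substrate for 2 hr at room temperature.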

[10] = biological target: Thyrotropin-releasing hormone receptor (Homo sapiens) (UniProt P34981); experiment: qHTS assay to identify small molecule antagonists of the thyrotropin-releasing hormone receptor (TRHR) signaling pathway (AID 1346877; active = well fitted inhibition curve with a large enough effect in the repeat runs, not every such curve was filed as active; note: series mostly up to about 51 µM)
Summary of the method: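 Antagonist mode: after a 5 min room-temperature compound exposure, cells were stimulated with 1 nM (final) TRH. Dye-loaded TRHR-HEK293 cells were used, and calcium-dependent fluorescence was followed for 3 min, with 15-point titrations run in triplicate.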

[11] = biological target: Thyrotropin-releasing hormone receptor (Homo sapiens) (UniProt P34981); experiment: qHTS assay to identify small molecule agonists of the thyrotropin-releasing hormone receptor (TRHR) signaling pathway (AID 1346891; calls by dose curve;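 note: HEK293 cells expressing TRHR with calcium dye readout; series mostly up to about 58 µM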)
Summary of the method: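 Overnight-plated (18 h, 37 °C, 5% CO2) TRHR-Hek293 cells; 2 h calcium dye at 37 °C; compound in DMSO; 3-min kinetic fluorescence read.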

[12] = biological target: Estrogen receptor beta (Homo sapiens) (UniProt Q92731); experiment: qHTS assay to identify small molecule antagonists of the estrogen receptor beta (ER-beta) signaling pathway (AID 1259378; active = well fitted inhibition curve with a large enough effect in the signal ratio in the repeat runs, not every such curve was filed as active; the % refers to the signal ratio)
Summary of the method: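 ER-beta-UAS-bla HEK293T cells in 2% charcoal-stripped FBS medium treated with compound plus 1nM final 17-beta-estradiol for 16 hr at 37C. Beta-lactamase reporter read by FRET substrate fluorescence after 2 hours at room temperature.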

[13] = biological target: Androgen receptor (Homo sapiens) (UniProt P10275); experiment: qHTS assay to identify small molecule agonists of the androgen receptor (AR) signaling pathway in the presence of an antagonist (AID 1259381; calls by dose curve; note: nearly all actives have a fitted effect of over 15% in size)
Summary of the method: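 Agonist-mode confirmation run against 3.0 uM final nilutamide: compounds titrated at 15 concentrations onto MDA-kb2 MMTV-luciferase reporter cells. Luminescence measured with ONE-Glo following 16 hr incubation, 37C, 0% CO2.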

[14] = biological target: Progesterone receptor (Homo sapiens) (UniProt P06401); experiment: qHTS assay to identify small molecule agonists of the progesterone receptor (PR) signaling pathway (AID 1346784; calls by dose curve; note: nearly all actives have a fitted effect of over 30% in size)
Summary of the method: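 Seed PR-UAS-bla HEK 293T cells (2% charcoal-stripped FBS), incubate 6 hr at 37C; add compounds in DMSO, 16 hr at 37C; add LiveBLAzer B/G substrate, 2 hr RT; read fluorescence intensity.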

[15] = qHTS assay to identify small molecule agonists of the TGF-beta/Smad signaling pathway - cell viability counter screen (AID 1346829); note: top concentration of the series differs between compounds; nearly all actives have a fitted effect of over 45% in size
Summary of the method: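 Same-well cytotoxicity: CellTiter-Glo added after the 2 hr room-temperature beta-lactamase substrate step, luminescence measured 30 min later; cells had 5 hr of compound at 37 C.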

[16] = biological target: Estrogen receptor (Homo sapiens) (UniProt P03372); experiment: qHTS assay to identify small molecule agonists of the estrogen receptor alpha (ER-alpha) signaling pathway in the presence of an antagonist (AID 1259383; calls by dose curve; note: top concentration of the series differs between compounds; nearly all actives have a fitted effect of over 15% in size)
Summary of the method: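 Agonist-mode confirmation run in the presence of 10.0nM (final) ICI-182,780 antagonist. The reporter was ERE-driven luciferase in VM7Luc4E2 cells, grown in charcoal-stripped serum. Cells were exposed to 15-concentration compound series for 22hr, then ONE-Glo luminescence was read.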

[17] = biological target: Thyrotropin receptor (Homo sapiens) (UniProt P16473); experiment: qHTS assay to identify small molecule antagonists of the thyroid stimulating hormone receptor (TSHR) signaling pathway (AID 1259385; calls by dose curve; note: nearly all actives have a fitted effect of over 20% in size; note: potency is the fitted concentration of half-maximal effect)
Summary of the method: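 TSHR-HEK293 cells (800/well) plated 18 h, then compounds with Ro20-1724 and TSH at 1.5 ng/mL final, 30 min at room temperature. cAMP quantified by HTRF (cAMP-d2/anti-cAMP-cryptate, 1 h); 15 concentrations in triplicate.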

[18] = qHTS assay to identify small molecule agonists of the progesterone receptor (PR) signaling pathway - cell viability counter screen (AID 1346799; calls by dose curve; note: nearly all actives have a fitted effect of over 45% in size; note: potency is the fitted concentration of half-maximal effect)
Summary of the method: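 Using the same plates as the PR reporter screen, HEK293T PR-UAS-bla cells received compounds for 16 hr at 37C and were then lysed with CellTiter-Glo; luminescence was read 30 min later at room temperature.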

[19] = biological target: Progesterone receptor (Homo sapiens) (UniProt P06401); experiment: qHTS assay to identify small molecule antagonists of the progesterone receptor (PR) signaling pathway (AID 1346795; active = well fitted inhibition curve with a large enough effect in the signal ratio in the repeat runs, not every such curve was filed as active; the % refers to the signal ratio; note: potency is the fitted concentration of half-maximal effect)
Summary of the method: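 Screening used a GripTite HEK293T line with PR-responsive UAS-beta-lactamase. Cells were challenged with compound in the presence of 1 nM R5020 final for 16 hr at 37C; B/G FRET substrate, 2 hr room temperature, fluorescence.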

[20] = qHTS assay to identify small molecule antagonists of the sonic hedgehog signaling (Shh) pathway (AID 1259369; calls by dose curve; note: nearly all actives have a fitted effect of over 45% in size; note: potency is the fitted concentration of half-maximal effect)
Summary of the method: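 Antagonist mode: compound added to 3T3 Gli1-Luc cells followed by conditioned-medium stimulation, 24 h at 37 C, 5% CO2. Inhibition taken as loss of Gli1-driven luciferase luminescence.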

Measured: Potency

Sequence of Estrogen receptor beta (Homo sapiens) (Q92731 whole entry, looked up): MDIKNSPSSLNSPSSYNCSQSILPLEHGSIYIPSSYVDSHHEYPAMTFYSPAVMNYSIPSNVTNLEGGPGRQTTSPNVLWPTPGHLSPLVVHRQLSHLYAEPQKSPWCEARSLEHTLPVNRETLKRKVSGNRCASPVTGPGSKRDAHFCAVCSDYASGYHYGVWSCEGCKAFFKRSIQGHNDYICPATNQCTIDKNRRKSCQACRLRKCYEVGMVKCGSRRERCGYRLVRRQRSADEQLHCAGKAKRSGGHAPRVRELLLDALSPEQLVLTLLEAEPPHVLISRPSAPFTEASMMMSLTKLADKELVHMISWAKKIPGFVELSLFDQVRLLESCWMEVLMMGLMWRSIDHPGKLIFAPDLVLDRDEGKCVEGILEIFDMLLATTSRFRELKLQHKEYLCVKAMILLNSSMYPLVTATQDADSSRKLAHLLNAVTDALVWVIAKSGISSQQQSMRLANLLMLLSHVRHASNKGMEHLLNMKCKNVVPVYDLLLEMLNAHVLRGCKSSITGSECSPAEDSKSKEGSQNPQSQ
Sequence of Thyrotropin receptor (Homo sapiens) (P16473 whole entry, looked up): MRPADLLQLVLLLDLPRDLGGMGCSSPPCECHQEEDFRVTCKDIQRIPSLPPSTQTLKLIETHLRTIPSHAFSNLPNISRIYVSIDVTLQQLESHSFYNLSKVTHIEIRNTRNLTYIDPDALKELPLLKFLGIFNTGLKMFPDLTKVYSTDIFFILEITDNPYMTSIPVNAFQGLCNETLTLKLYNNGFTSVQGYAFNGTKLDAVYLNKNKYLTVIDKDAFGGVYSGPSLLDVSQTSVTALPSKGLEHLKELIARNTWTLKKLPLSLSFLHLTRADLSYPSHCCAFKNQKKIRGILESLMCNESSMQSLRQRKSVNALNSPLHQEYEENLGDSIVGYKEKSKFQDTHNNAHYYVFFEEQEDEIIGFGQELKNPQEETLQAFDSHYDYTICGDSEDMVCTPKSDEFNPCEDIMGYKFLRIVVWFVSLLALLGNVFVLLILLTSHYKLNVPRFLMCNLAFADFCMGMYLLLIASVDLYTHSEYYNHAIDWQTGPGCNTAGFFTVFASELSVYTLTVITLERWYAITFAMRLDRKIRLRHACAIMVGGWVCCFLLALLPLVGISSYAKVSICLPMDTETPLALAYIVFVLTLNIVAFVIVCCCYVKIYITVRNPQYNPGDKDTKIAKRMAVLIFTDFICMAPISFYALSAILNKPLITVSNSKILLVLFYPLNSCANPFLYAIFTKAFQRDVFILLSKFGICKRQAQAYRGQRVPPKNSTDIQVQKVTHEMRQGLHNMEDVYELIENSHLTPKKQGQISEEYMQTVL
Sequence of Progesterone receptor (Homo sapiens) (P06401 whole entry, looked up): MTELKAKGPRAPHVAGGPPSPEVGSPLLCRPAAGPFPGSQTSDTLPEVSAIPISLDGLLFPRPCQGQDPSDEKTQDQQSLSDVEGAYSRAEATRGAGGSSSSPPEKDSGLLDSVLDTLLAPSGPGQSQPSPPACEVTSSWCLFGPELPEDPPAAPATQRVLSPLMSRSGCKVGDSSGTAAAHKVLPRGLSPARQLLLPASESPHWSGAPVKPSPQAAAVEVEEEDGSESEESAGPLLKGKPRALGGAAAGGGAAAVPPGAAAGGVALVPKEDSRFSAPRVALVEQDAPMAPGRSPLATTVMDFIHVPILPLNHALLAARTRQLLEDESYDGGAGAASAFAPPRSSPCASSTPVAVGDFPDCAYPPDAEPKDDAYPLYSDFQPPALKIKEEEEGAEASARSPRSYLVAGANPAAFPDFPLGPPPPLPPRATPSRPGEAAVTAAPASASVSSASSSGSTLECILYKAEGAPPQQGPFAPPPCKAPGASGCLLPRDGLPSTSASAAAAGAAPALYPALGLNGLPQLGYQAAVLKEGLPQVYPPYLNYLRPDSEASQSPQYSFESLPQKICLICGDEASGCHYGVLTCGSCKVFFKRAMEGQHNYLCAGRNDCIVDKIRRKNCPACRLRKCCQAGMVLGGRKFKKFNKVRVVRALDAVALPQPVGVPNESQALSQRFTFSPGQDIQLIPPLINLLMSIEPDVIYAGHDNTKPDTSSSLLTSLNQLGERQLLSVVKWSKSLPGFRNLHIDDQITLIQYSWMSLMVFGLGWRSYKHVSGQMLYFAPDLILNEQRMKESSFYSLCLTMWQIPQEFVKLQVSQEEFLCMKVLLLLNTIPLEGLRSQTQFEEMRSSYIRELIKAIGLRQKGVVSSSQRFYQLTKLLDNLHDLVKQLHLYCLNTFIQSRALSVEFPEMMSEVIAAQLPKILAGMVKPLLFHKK
Sequence of Thyrotropin-releasing hormone receptor (Homo sapiens) (P34981 whole entry, looked up): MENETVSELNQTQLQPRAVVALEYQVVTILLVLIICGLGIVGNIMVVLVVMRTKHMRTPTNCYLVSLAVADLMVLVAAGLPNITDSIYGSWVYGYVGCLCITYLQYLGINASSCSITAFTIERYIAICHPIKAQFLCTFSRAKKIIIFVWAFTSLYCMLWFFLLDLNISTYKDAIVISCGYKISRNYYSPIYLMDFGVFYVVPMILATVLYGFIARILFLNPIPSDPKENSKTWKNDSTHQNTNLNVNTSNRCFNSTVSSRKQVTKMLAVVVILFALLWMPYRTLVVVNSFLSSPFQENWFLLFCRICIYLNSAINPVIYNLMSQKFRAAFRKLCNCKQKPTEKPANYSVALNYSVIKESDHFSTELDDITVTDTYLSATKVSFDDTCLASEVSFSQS
Sequence of Androgen receptor (Homo sapiens) (P10275 whole entry, looked up): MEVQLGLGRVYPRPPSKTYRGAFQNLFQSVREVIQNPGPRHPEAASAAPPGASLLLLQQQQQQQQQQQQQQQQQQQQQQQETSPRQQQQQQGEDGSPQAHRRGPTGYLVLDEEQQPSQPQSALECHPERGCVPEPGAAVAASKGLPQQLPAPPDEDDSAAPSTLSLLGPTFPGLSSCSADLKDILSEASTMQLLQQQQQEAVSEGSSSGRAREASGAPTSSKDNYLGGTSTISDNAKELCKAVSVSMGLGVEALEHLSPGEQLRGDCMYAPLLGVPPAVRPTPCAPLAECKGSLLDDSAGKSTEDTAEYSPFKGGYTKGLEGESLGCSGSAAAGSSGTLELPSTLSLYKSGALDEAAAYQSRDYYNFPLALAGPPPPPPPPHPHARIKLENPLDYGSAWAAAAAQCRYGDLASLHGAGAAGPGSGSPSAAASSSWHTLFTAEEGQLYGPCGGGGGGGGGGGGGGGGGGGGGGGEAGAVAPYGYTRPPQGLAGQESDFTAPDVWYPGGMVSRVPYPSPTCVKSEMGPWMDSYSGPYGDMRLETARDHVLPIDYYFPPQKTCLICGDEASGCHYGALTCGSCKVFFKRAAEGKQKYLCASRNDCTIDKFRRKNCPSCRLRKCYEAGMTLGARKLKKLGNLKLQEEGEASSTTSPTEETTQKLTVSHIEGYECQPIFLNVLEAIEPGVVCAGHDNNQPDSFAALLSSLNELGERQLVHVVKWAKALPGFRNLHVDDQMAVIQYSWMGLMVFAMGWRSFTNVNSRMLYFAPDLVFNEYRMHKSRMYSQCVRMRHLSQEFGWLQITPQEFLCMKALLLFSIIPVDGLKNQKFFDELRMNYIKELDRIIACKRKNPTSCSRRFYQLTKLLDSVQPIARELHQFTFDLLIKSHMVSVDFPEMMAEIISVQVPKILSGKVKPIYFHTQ
Sequence of Estrogen receptor (Homo sapiens) (P03372 whole entry, looked up): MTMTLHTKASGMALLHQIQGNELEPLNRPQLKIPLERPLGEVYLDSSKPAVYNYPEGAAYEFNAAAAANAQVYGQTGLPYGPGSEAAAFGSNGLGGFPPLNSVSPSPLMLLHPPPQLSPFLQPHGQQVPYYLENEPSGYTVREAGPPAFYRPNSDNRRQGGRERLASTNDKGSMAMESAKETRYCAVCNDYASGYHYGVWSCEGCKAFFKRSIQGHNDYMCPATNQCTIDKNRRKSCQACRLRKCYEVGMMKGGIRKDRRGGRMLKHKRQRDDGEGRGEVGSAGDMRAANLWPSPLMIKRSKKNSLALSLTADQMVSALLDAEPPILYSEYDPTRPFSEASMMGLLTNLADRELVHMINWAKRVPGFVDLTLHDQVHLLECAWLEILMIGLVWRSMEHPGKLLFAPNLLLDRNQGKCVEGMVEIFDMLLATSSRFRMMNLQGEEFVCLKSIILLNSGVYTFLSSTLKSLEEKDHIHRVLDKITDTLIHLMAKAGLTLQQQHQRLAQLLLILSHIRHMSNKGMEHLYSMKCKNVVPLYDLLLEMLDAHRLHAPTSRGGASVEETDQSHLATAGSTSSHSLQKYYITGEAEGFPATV

CCCCCCCCCCCCN1CCCCCC1=O
active: [3] 30.6 µM
inactive: [1] | [2] | [4] | [5] | [6] | [7] | [8] | [9] | [10] | [11]

Cc1cc(N)c2cc(NC(=O)Nc3ccc4nc(C)cc(N)c4c3)ccc2n1
not listed: [5] | [7] | [9] | [16] | [17] | [18] | [19] | [20]
inactive: all other assays above

CN1C[C@H]2c3ccccc3Oc3ccc(Cl)cc3[C@@H]2C1
not listed: [3] | [13] | [18] | [19] | [20]
inactive: all other assays above

CN1CCC(N(Cc2cccs2)c2ccccc2)CC1
active: [7] 23.7 µM | [18] 15 µM
not listed: [3] | [8] | [10] | [11] | [13] | [19] | [20]
inactive: all other assays above

CN1CCN(C(c2ccccc2)c2ccccc2)CC1
not listed: [6] | [20]
inactive: all other assays above

CCOC(=O)COC(=O)c1cc(Oc2ccc(C(F)(F)F)cc2Cl)ccc1[N+](=O)[O-]
not listed: [6] | [9] | [10] | [11] | [16] | [19] | [20]
inactive: all other assays above

CC(C)C[C@H]1C(=O)N2CCC[C@H]2[C@]2(O)O[C@](NC(=O)[C@@H]3C=C4c5cccc6[nH]c(Br)c(c56)C[C@H]4N(C)C3)(C(C)C)C(=O)N12
active: [20] 5.19 µM
not listed: [1] | [2] | [7] | [9] | [12] | [13] | [16] | [18]
inactive: all other assays above

C[N+]1(CC2COC(c3ccccc3)(C3CCCCC3)O2)CCCCC1 (configuration not stated)
not listed: [2] | [10] | [11] | [13] | [20]
inactive: all other assays above

COc1cccc(N(C)C(=S)Oc2ccc3c(c2)CCCC3)n1
active: [19] 18.8 µM
not listed: [3] | [5] | [13] | [17] | [20]
inactive: all other assays above

CC(C)OC(=O)C(C)N(C(=O)c1ccccc1)c1ccc(F)c(Cl)c1 (configuration not stated)
active: [19] 24.3 µM
not listed: [5] | [7] | [12] | [13] | [16] | [17] | [18] | [20]
inactive: all other assays above

CNCCCN1c2ccccc2CCc2ccccc21
active: [20] 5.96 µM | [3] 23.7 µM | [4] 23.7 µM | [17] 29.8 µM | [7] 18.8 µM | [18] 21.1 µM
inactive: [13] | [16] | [5] | [6] | [14] | [15] | [9]

OCCN1CCN(CCCN2c3ccccc3C=Cc3ccccc32)CC1
active: [3] 5.31 µM
inactive: [1] | [2] | [16] | [5] | [17] | [19] | [7] | [8] | [15] | [9]

O=P(O)(OCc1ccccc1)OCc1ccccc1
not listed: [6] | [10] | [11] | [13] | [19] | [20]
inactive: all other assays above

CCCn1cnc2c1c(=O)n(CCCCC(C)=O)c(=O)n2C
not listed: [17] | [20]
inactive: all other assays above

Cc1ccccc1S(=O)(=O)O
not listed: [13] | [16] | [20]
inactive: all other assays above

CC(=O)c1ccc2c(c1)N(CCCN(C)C)c1ccccc1S2
not listed: [1] | [3] | [4] | [7] | [12] | [13] | [19]
inactive: all other assays above
